{
  "source": "the antibiotic and cytotoxicity screens of Wong et al. (2023)",
  "note": "Out of some 39,000 compounds screened, about 3,300 (8.5%) were called active. What follows is part of a selection rich in actives, with near analogues and random picks from the rest.",
  "data": [
    {"test_system": "HepG2", "test": "cytotoxicity call (relative viability < 0.9)", "settings": "10 µM", "values": [
      {"smiles": "COc1ccc(CN(C)C[C@@H]2OCCCC[C@@H](C)Oc3ccc(NC(=O)Nc4ccc(OC)cc4)cc3C(=O)N([C@H](C)CO)C[C@H]2C)cc1", "cytotoxicity call": "inactive"},
      {"smiles": "Cc1noc(C)c1NC(=O)Nc1ccc2c(c1)C(=O)N([C@@H](C)CO)C[C@@H](C)[C@H](CN(C)C(=O)c1ccccc1)OCCCC[C@@H](C)O2", "cytotoxicity call": "inactive"},
      {"smiles": "COc1ccc(S(=O)(=O)Nc2ccc3c(c2)C(=O)N([C@H](C)CO)C[C@H](C)[C@@H](CN(C)S(=O)(=O)c2ccc(Cl)cc2)OCCCC[C@@H](C)O3)cc1", "cytotoxicity call": "active"},
      {"smiles": "C[C@@H]1CN([C@@H](C)CO)S(=O)(=O)c2ccc(C#Cc3ccncc3)cc2O[C@@H]1CN(C)C(=O)C1CCC1", "cytotoxicity call": "inactive"},
      {"smiles": "CN(C)C(=O)C[C@H]1CC[C@H]2[C@@H](COC[C@H](O)CN2S(=O)(=O)c2ccccc2)O1", "cytotoxicity call": "inactive"},
      {"smiles": "C[C@@H]1CN([C@@H](C)CO)C(=O)c2cccc(NS(=O)(=O)c3ccc(Cl)cc3)c2O[C@@H]1CN(C)Cc1ccc(Oc2ccccc2)cc1", "cytotoxicity call": "inactive"},
      {"smiles": "CCS(=O)(=O)NCC[C@@H]1CC[C@@H](NC(=O)C2CC2)[C@@H](CO)O1", "cytotoxicity call": "inactive"},
      {"smiles": "COc1ccc(NC(=O)N[C@H]2CC[C@@H](CCNC(=O)CN3CCOCC3)O[C@@H]2CO)cc1", "cytotoxicity call": "inactive"},
      {"smiles": "O=C(CCCCCCC(=O)Nc1ccccc1O)N/N=C/c1ccc(N(c2ccccc2)c2ccccc2)cc1", "cytotoxicity call": "active"},
      {"smiles": "CN1CCN(C(=O)C[C@@H]2C=C[C@@H](NC(=O)c3ccc4c(c3)OCO4)[C@H](CO)O2)CC1", "cytotoxicity call": "inactive"},
      {"smiles": "C[C@H](CO)N1C[C@H](C)[C@H](CN(C)C(=O)N[C@H](C)c2ccccc2)OCc2ccccc2-c2c(n(C)c3ccccc23)C1=O", "cytotoxicity call": "inactive"},
      {"smiles": "COc1ccc(S(=O)(=O)Nc2ccc3c(c2)C(=O)N([C@@H](C)CO)C[C@@H](C)[C@@H](CN(C)Cc2ccc(C(F)(F)F)cc2)OCCCC[C@H](C)O3)cc1", "cytotoxicity call": "inactive"},
      {"smiles": "Cc1noc(C)c1S(=O)(=O)Nc1ccc2c(c1)C(=O)N([C@@H](C)CO)C[C@H](C)[C@@H](CN(C)S(=O)(=O)c1ccc(F)cc1)O2", "cytotoxicity call": "inactive"},
      {"smiles": "CC(C)NC(=O)Nc1ccc2c(c1)C(=O)N([C@@H](C)CO)C[C@@H](C)[C@H](CN(C)C(=O)Nc1ccc(C(F)(F)F)cc1)OCCCC[C@@H](C)O2", "cytotoxicity call": "active"},
      {"smiles": "O=C(C[C@@H]1C[C@@H]2c3cc(NC(=O)c4ccc5c(c4)OCO5)ccc3O[C@@H]2[C@H](CO)O1)NCCc1ccccc1", "cytotoxicity call": "active"},
      {"smiles": "C[C@@H]1CN([C@H](C)CO)C(=O)Cc2cc(NC(=O)c3ccncc3)ccc2O[C@H]1CN(C)Cc1ccc(C(=O)O)cc1", "cytotoxicity call": "inactive"},
      {"smiles": "C[C@@H]1CCCCO[C@@H](CN(C)S(=O)(=O)c2ccc(Cl)cc2)[C@@H](C)CN([C@@H](C)CO)C(=O)c2cc(NC(=O)c3ccncc3)ccc2O1", "cytotoxicity call": "inactive"},
      {"smiles": "Cn1cc(-c2[nH]c3cc(NC(=O)[C@H](N)C4CCCCC4)cc4c3c2C=NNC4=O)cn1", "cytotoxicity call": "active"},
      {"smiles": "COc1ccc(CN(C)C[C@@H]2OCCCC[C@H](C)Oc3ccc(NC(=O)Nc4ccccc4)cc3C(=O)N([C@@H](C)CO)C[C@H]2C)cc1", "cytotoxicity call": "inactive"},
      {"smiles": "C[C@@H]1CN([C@@H](C)CO)C(=O)c2cc(NC(=O)Nc3ccc(C(F)(F)F)cc3)ccc2O[C@@H](C)CCCCO[C@H]1CN(C)C(=O)c1ccccc1", "cytotoxicity call": "inactive"},
      {"smiles": "Cc1cn(-c2cc(NC(=O)c3ccc(C)c(Nc4nccc(-c5cnccn5)n4)c3)cc(C(F)(F)F)c2)cn1", "cytotoxicity call": "inactive"},
      {"smiles": "NCC(=O)OCc1ccccc1", "cytotoxicity call": "inactive"},
      {"smiles": "C[C@@H]1CN([C@@H](C)CO)C(=O)c2cc(NC(=O)Nc3ccc(C(F)(F)F)cc3)ccc2O[C@H]1CN(C)Cc1ccncc1", "cytotoxicity call": "active"},
      {"smiles": "C[C@H](C(=O)N(C)C[C@@H]1OCc2ccccc2-c2c(n(C)c3ccccc23)C(=O)N([C@@H](C)CO)C[C@@H]1C)c1ccccc1", "cytotoxicity call": "inactive"},
      {"smiles": "O=C(O)CCCCCCC(=O)Nc1ccc([C@H]2O[C@@H](CSc3nc(-c4ccccc4)c(-c4ccccc4)o3)C[C@H](c3ccc([N+](=O)[O-])cc3)O2)cc1", "cytotoxicity call": "inactive"},
      {"smiles": "CN(C)C(=O)C[C@@H]1CC[C@@H]2[C@H](COC[C@@H](O)CN2S(=O)(=O)c2ccccc2)O1", "cytotoxicity call": "inactive"},
      {"smiles": "Cc1cc(C(=O)Nc2cccc3c2O[C@H](CN(C)C(=O)Nc2c(C)noc2C)[C@H](C)CN([C@H](C)CO)C3=O)n(C)n1", "cytotoxicity call": "inactive"},
      {"smiles": "COc1ccc(C)c2c1CCCC2=O", "cytotoxicity call": "inactive"},
      {"smiles": "C[C@H]1CN([C@@H](C)CO)C(=O)c2cccc(NC(=O)Nc3cccc4ccccc34)c2O[C@H]1CN(C)Cc1ccc(Oc2ccccc2)cc1", "cytotoxicity call": "active"},
      {"smiles": "O=C1O[C@@H](c2ccccc2)[C@@H](c2ccccc2)N2[C@@H](c3ccc(OCCO)cc3)[C@]3(C(=O)Nc4ccc(C#CC5(O)CCCCCC5)cc43)[C@@H](C(=O)NC[C@H](O)c3ccccc3)[C@H]12", "cytotoxicity call": "inactive"},
      {"smiles": "C[C@H](CO)N1C[C@H](C)[C@@H](CN(C)CC2CCCCC2)Oc2c(NC(=O)Nc3ccc(C(F)(F)F)cc3)cccc2C1=O", "cytotoxicity call": "inactive"},
      {"smiles": "C[C@@H]1CN([C@H](C)CO)C(=O)c2cccc(NS(=O)(=O)c3ccc(Cl)cc3)c2O[C@@H]1CN(C)Cc1ccc(C(=O)Nc2ccccc2N)cc1", "cytotoxicity call": "inactive"},
      {"smiles": "COc1ccc(C#Cc2cccc(-c3nc(C(=O)N4CCN(Cc5ccccc5)CC4)cc4c3[C@@H](CCO)N(S(=O)C(C)(C)C)C4)c2)cc1OC", "note": "(stereo partly drawn)", "cytotoxicity call": "inactive"},
      {"smiles": "COc1ccc(NC(=O)Nc2ccc3c(c2)C(=O)N([C@H](C)CO)C[C@H](C)[C@H](CN(C)CC2CCCCC2)OCCCC[C@@H](C)O3)cc1", "cytotoxicity call": "inactive"},
      {"smiles": "CC(C)c1c(O)ccc2c1CC[C@H]1C(C)(C)CCC[C@]21C", "cytotoxicity call": "active"},
      {"smiles": "C[C@H](CO)N1C[C@H](C)[C@@H](CN(C)Cc2ccc(C(=O)Nc3ccccc3N)cc2)Oc2ccc(NS(=O)(=O)c3ccc(Cl)cc3)cc2CC1=O", "cytotoxicity call": "inactive"},
      {"smiles": "Cc1ccc(S(=O)(=O)Nc2ccc3c(c2)C(=O)N([C@@H](C)CO)C[C@H](C)[C@H](CN(C)C(=O)CCC(F)(F)F)OCCCC[C@@H](C)O3)cc1", "cytotoxicity call": "inactive"},
      {"smiles": "CC(C)NC(=O)Nc1ccc2c(c1)CC(=O)N([C@@H](C)CO)C[C@H](C)[C@@H](CN(C)Cc1ccc(Oc3ccccc3)cc1)O2", "cytotoxicity call": "inactive"},
      {"smiles": "C[C@H](CO)N1C[C@H](C)[C@@H](CN(C)S(=O)(=O)c2ccccc2)Oc2ccc(NC(=O)CCN3CCOCC3)cc2CC1=O", "cytotoxicity call": "inactive"},
      {"smiles": "COc1ccc(S(=O)(=O)N(C)C[C@@H]2Oc3ccc(NC(=O)Cc4ccccc4)cc3CC(=O)N([C@H](C)CO)C[C@@H]2C)cc1", "cytotoxicity call": "active"},
      {"smiles": "C[C@@H]1CN([C@H](C)CO)C(=O)c2cc(NC(=O)Nc3ccc(C(F)(F)F)cc3)ccc2O[C@@H](C)CCCCO[C@@H]1CN(C)C(=O)c1ccccc1", "cytotoxicity call": "inactive"},
      {"smiles": "C[C@@H]1CN([C@@H](C)CO)C(=O)c2cc(NC(=O)Nc3ccccc3)ccc2O[C@@H](C)CCCCO[C@H]1CN(C)Cc1ccc2c(c1)OCO2", "cytotoxicity call": "inactive"},
      {"smiles": "COc1ccc2c3c([nH]c2c1)[C@@H](CO)N(Cc1ccc(cc1)Cl)C[C@]13CCN(CCc2ccccc2)CC1", "cytotoxicity call": "active"},
      {"smiles": "C[C@@H]1CN([C@@H](C)CO)C(=O)c2cc(NS(=O)(=O)c3cn(C)cn3)ccc2O[C@@H](C)CCCCO[C@H]1CN(C)Cc1ccc(C(F)(F)F)cc1", "cytotoxicity call": "inactive"},
      {"smiles": "O=C(Nc1nccs1)[C@H]1[C@H](CO)[C@H]2Cn3c(cccc3=O)[C@@H]1N2C(=O)C1CC1", "cytotoxicity call": "inactive"},
      {"smiles": "CC(C)NC(=O)Nc1ccc2c(c1)CC(=O)N([C@@H](C)CO)C[C@H](C)[C@H](CN(C)S(=O)(=O)c1cccs1)O2", "cytotoxicity call": "inactive"},
      {"smiles": "C[C@@H]1CN([C@@H](C)CO)C(=O)c2cc(NC(=O)CCCCCC(=O)Nc3ccccc3N)ccc2O[C@@H](C)CCCCO[C@@H]1CN(C)CC1CCCCC1", "cytotoxicity call": "inactive"},
      {"smiles": "COC(=O)C1C2CC3c4[nH]c5cc(OC)ccc5c4CCN3CC2CC(OC(=O)c2cc(OC)c(OC)c(OC)c2)C1OC", "note": "(stereo not drawn)", "cytotoxicity call": "active"}
    ]}
  ]
}
